Some of the results follow. No count for the full screen is at hand.
B1: HC1822 (peptide)
chain: CADQMEECSQAGNASASA
B2: HC2022 (peptide)
chain: CAVQCCSMSYAGNASASA
B3: HC300 (peptide)
chain: CADLCGSVFLAGNASASA
B4: HC1361 (peptide)
chain: CASDGSWSTVAGNASASA
B5: FS-2885 (peptide)
chain: CARAKRQKDFAGNASASA
B6: FS-2199 (peptide)
chain: CARWKRNLDFAGNASASA
B7: FS-3131 (peptide)
chain: CARWKRPIDLAGNASASA
B8: FS-3214 (peptide)
chain: CARWKRGLDWAGNASASA
B9: FS-1806 (peptide)
chain: CARWKRPAFTAGNASASA
B10: HC271 (peptide)
chain: CALHTPGCVPAGNASASA
B11: HC1656 (peptide)
chain: CAWIWFCLLLAGNASASA
B12: FS-1314 (peptide)
chain: CACWPRHRRVAGNASASA
B13: FS-1601 (peptide)
chain: CAMRLRIRRMAGNASASA
B14: FS-504 (peptide)
chain: CASQSRIRRMAGNASASA
B15: HC903 (peptide)
chain: CATQRRGRTGAGNASASA
B16: FS-175 (peptide)
chain: CAKWSRHRRMAGNASASA
B17: FS-276 (peptide)
chain: CAMRAFQRRMAGNASASA
B18: FS-511 (peptide)
chain: CATQSRIRRMAGNASASA
B19: HC841 (peptide)
chain: CANIEEVALSAGNASASA
B20: FS-33 (peptide)
chain: CAIKKRRRRRAGNASASA
B21: FS-527 (peptide)
chain: CAFYLRRRRRAGNASASA
B22: FS-1881 (peptide)
chain: CAIKKRFQTTAGNASASA
B23: HC342 (peptide)
chain: CASMVGNWAKAGNASASA
B24: HC2494 (peptide)
chain: CASKPCSAHLAGNASASA
B25: FS-1585 (peptide)
chain: CAARPRRARQAGNASASA

Biological target: furin, P09958
Sequence (P09958 whole entry): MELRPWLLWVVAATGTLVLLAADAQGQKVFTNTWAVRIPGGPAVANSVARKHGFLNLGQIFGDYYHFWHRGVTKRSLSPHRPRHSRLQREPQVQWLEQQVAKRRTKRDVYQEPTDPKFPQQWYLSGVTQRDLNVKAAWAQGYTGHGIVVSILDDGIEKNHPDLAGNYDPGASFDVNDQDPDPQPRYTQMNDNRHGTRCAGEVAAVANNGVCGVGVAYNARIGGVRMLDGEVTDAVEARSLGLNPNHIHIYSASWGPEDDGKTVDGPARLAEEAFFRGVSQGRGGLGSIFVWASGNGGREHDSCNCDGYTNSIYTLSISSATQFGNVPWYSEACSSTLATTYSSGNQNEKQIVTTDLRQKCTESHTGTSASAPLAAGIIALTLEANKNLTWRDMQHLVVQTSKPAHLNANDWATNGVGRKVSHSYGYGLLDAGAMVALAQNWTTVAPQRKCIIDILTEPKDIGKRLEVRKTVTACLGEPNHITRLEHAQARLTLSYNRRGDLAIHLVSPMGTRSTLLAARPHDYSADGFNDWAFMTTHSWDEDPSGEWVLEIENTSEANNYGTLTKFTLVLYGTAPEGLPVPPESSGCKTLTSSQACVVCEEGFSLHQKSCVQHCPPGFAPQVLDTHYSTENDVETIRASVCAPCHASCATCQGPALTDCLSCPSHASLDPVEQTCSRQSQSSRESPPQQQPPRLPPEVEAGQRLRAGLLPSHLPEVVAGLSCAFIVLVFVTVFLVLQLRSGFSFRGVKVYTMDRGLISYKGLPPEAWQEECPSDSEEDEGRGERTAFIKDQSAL
Assay: furin cleavage Z-score vs untreated control; higher = more cleavage, active = 3.5 or more, inactive = 1 or less, 8 variable residues between constant flanks
Summary of the method: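 Purified furin cleaved 8-mer peptides that were fused to a cDNA oligonucleotide and held on magnetic beads by their N-terminus. Each 0.01 ml reaction used a 1:10 enzyme:substrate ratio in 50 mM HEPES pH 7.5 with CaCl2 and NaCl and ran 7.5, 15 or 30 min. Released DNA was adapter-tagged by PCR and sequenced, and read counts gave abundance. The cleavage Z-score came from log counts against furin-free reactions, lowess-adjusted and scaled by median absolute deviation.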

Row | Sequence | furin cleavage Z-score (7.5 min) | furin cleavage Z-score (15 min) | furin cleavage Z-score (30 min)
1 | B1 | -1.95 (inactive) | 0.171 (inactive) | 0.415 (inactive)
2 | B2 | -0.966 (inactive) | 0.322 (inactive) | 0.723 (inactive)
3 | B3 | -2.25 (inactive) | -0.764 (inactive) | -0.906 (inactive)
4 | B4 | 1.87 | 1.47 | 0.994 (inactive)
5 | B5 | 3.42 | 4.84 (active) | 4.86 (active)
6 | B6 | 6.47 (active) | 7.97 (active) | 10.7 (active)
7 | B7 | -0.222 (inactive) | 0.7 (inactive) | 0.99 (inactive)
8 | B8 | 7.21 (active) | 8.26 (active) | 10.3 (active)
9 | B9 | -0.259 (inactive) | 0.293 (inactive) | -0.665 (inactive)
10 | B10 | -1.15 (inactive) | -0.17 (inactive) | 0.0406 (inactive)
11 | B11 | -0.725 (inactive) | -0.337 (inactive) | -0.583 (inactive)
12 | B12 | 0.553 (inactive) | 1.38 | 2.27
13 | B13 | 10.1 (active) | 8.78 (active) | 9.1 (active)
14 | B14 | 9.85 (active) | 9.09 (active) | 8.46 (active)
15 | B15 | -0.796 (inactive) | -0.169 (inactive) | -0.351 (inactive)
16 | B16 | 11.5 (active) | 12.9 (active) | 11.2 (active)
17 | B17 | -1.44 (inactive) | -1.21 (inactive) | -0.935 (inactive)
18 | B18 | 5.23 (active) | 7.4 (active) | 6.25 (active)
19 | B19 | 0.342 (inactive) | 0.83 (inactive) | -1.19 (inactive)
20 | B20 | 7.42 (active) | 7.44 (active) | 6.1 (active)
21 | B21 | 2.84 | 3.02 | 3.78 (active)
22 | B22 | -0.863 (inactive) | -1.06 (inactive) | -0.368 (inactive)
23 | B23 | 1.34 | 0.0553 (inactive) | 0.702 (inactive)
24 | B24 | 1.46 | 0.933 (inactive) | 0.45 (inactive)
25 | B25 | 9.65 (active) | 12 (active) | 7.48 (active)
